Results as given in PubChem BioAssay (NCATS).
Inconclusive results are not listed. Entries that show only a call come without a potency. Unmarked numbers belong to inactive results. Activity calls are given as the source filed them. Calls follow the shape of the dose curve; as a rule, active = well fitted activation curve with a large enough effect in the main read-out, with a control signal flat (not every such curve was filed as active); inconclusive = small, poorly fitted or top-dose-only effect, or effect the other way, or a change in a side signal; inactive = flat fitted curve, though single readings scatter.

These compounds were tested against 3',5'-cyclic-AMP phosphodiesterase 4B (Homo sapiens) (UniProt Q07343) (assay: qHTS Assay for Inhibitors of PDE-IV (AID 607)). Conditions: HEK293 ACTOne CNG channel cells, membrane potential fluorescence; series mostly up to 22.9 µM; activation (PDE inhibition): at the top concentration.
Chain of 3',5'-cyclic-AMP phosphodiesterase 4B (Homo sapiens) (Q07343 whole entry, looked up): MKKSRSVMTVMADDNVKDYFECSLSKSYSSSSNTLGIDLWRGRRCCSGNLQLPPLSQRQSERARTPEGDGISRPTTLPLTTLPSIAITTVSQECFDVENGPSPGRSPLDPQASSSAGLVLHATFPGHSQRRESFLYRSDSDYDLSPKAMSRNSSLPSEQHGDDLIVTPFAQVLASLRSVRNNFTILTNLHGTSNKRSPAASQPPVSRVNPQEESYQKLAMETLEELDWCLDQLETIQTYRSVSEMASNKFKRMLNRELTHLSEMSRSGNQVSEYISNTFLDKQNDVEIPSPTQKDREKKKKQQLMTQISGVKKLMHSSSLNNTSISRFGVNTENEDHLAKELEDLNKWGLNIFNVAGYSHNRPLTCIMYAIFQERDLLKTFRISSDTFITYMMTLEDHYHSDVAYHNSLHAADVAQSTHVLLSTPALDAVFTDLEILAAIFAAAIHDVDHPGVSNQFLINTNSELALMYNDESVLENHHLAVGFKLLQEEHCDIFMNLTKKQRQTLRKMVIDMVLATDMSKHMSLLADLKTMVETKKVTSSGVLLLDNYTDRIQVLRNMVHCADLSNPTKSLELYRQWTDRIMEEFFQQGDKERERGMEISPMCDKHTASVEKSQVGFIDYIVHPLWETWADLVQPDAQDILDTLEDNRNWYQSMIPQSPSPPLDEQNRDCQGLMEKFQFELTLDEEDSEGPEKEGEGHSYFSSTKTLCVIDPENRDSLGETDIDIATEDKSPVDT
Summary of the method: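 Live HEK293 cells with a modified cyclic nucleotide-gated (CNG) channel report intracellular cAMP via membrane-potential dye fluorescence (ex 535/em 590 nm). Endogenous PDE-IV was targeted. Compounds were tested at up to 22.9 uM final; RO 20-1724 100 uM served as control.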
Potency is read from the fitted curve at half-maximal effect.

SMILES | Potency | activation (PDE inhibition) [%]
O=C1CC2(CCCC2)CC(=O)N1CCCCN1CCN(c2ncccn2)CC1 | inactive | 
C#CCN(C)CCCOc1ccc(Cl)cc1Cl | inactive | 
CC(C)[N+](C)(CCOC(=O)C1c2ccccc2Oc2ccccc21)C(C)C | inactive | 
O=C(O)CN(CCN(CC(=O)O)CC(=O)O)CCN(CC(=O)O)CC(=O)O | inactive | 
CN(C)CCN(Cc1cccs1)c1ccccn1 | inactive | 
CCOC(=O)c1cnc2c(cnn2CC)c1NN=C(C)C | 951 nM (active) | 
CCCN(CCC)CCc1cccc2c1CC(=O)N2 |  | -0.899
O=C(CCCN1CCC(O)(c2cccc(C(F)(F)F)c2)CC1)c1ccc(F)cc1 |  | 20.7
CN1CCN(CC(=O)N2c3ccccc3C(=O)Nc3cccnc32)CC1 | inactive | 
CCn1nc(C(=O)O)c(=O)c2cc3c(cc21)OCO3 | inactive | 
CCN(CC)CC(=O)Nc1c(C)cccc1C | inactive | 
COc1cc(C(=O)OCCCN2CCCN(CCCOC(=O)c3cc(OC)c(OC)c(OC)c3)CC2)cc(OC)c1OC | inactive | 
CC1=C(C)C(=O)C(CCCCC#CCCCC#CCO)=C(C)C1=O |  | 11.2
Cc1ccc(=O)n(-c2ccccc2)c1 | inactive | 
CN(C)CCOC(=O)COc1ccc(Cl)cc1 | inactive | 
C[N+](C)(C)CCCCCCCCCC[N+](C)(C)C | inactive | 
O=C1NCN(c2ccccc2)C12CCN(CCCC(c1ccc(F)cc1)c1ccc(F)cc1)CC2 |  | 2.64
COCC(=O)O[C@]1(CCN(C)CCCc2nc3ccccc3[nH]2)CCc2cc(F)ccc2[C@@H]1C(C)C |  | 9.8
NC(N)=NC(=O)Cc1c(Cl)cccc1Cl | inactive | 
